Source: PubChem (National Center for Advancing Translational Sciences (NCATS))
Most compounds without a hit are left out; they make up all but 2.9% or so of the library.
B2AR arrestin: recruits beta-arrestin to the human beta2-adrenergic receptor. P07550. beta-arrestin recruitment to beta2AR, cell-based reporter. Potency, µM (top dose mostly 46.1 µM), inactives show top-dose activation, most hits filed as activators. actives 0.02% (n = 330,000). AID 492947; active = well fitted activation curve with a large enough effect; inconclusive = small, poorly fitted or top-dose-only effect;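 also: potency is read from the fitted curve at half-maximal effect; 0% = DMSO controls and full agonism = EC100 isoproterenol or metaproterenol; nearly all actives have a fitted effect of over 65% in size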
DRD3 antagonist: antagonists of human D3 dopamine receptor; P35462; D3R cells, DiscoveRx beta-arrestin luminescence, antagonist mode; active compounds read low; max response, negative = inhibition, %; actives 2.5% (n = 360,000); AID 652054; in the data active = max response below about -50%; inconclusive = no clear call, values can overlap the other calls; also: % is scaled to controls: 0 for no effect and ±100 for the full control effect
Target sequence (P35462 whole entry, looked up): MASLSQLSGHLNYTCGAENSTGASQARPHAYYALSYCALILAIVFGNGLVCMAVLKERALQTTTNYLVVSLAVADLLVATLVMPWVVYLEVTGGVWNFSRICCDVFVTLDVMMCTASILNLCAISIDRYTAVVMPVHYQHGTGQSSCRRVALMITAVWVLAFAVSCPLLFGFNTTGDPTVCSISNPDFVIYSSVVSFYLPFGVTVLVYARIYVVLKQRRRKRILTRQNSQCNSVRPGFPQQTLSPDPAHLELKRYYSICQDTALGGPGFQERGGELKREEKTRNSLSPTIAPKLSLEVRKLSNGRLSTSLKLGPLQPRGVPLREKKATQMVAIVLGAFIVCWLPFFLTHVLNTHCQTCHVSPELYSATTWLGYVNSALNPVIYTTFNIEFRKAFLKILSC
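Cells plated overnight at 1500 cells/well, then exposed to library compounds with dopamine controls for 90 minutes at 37 degrees C. DiscoveRx reagent added for 30–60 minutes at room temperature; luminescence read, quantitative HTS format.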
TSHR antag: antagonists of human thyroid stimulating hormone receptor; TSHR-expressing cells, TSH-stimulated cAMP HTRF, 2 h; active compounds read low; actives 0.2% (n = 330,000); activity change, negative = inhibition, % at 11.5 µM;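 active = activity change below a set negative limit, meaning inhibition stronger than a set level, cut at about -70% in these data; inconclusive = activity change between two set negative limits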; also: % is scaled to controls: 0 for no effect and ±100 for the full control effect
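Antagonism was scored as loss of TSH-driven cAMP in TSHR cells, stimulated with 4nM TSH (EC80) for 2 hours at 37 deg C and detected by homogeneous HTRF competition immunoassay.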
DRD3 agonist: activates the human D3 dopamine receptor | max activation, % | actives 0.58% (n = 410,000) | D3R DiscoveRx beta-arrestin cells, luminescence, 90 min; in the data active = max activation above about 30%; also: 0% is about no effect
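Cells at 1500/well, incubated overnight, then treated with pinned compounds (dopamine as control) for 90 min at 37 degrees C. DiscoveRx reagent added for 30 - 60 minutes at room temperature; luminescence read.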
Starred values were filed as active, the others as inactive; ? = inconclusive; nt = no result given.

SMILES	B2AR arrestin	DRD3 antagonist	TSHR antag	DRD3 agonist
COc1ccc(C(CNS(=O)(=O)c2ccc(NC(C)=O)c(OC)c2)N2CCCC2)cc1 (centres undefined)	-0.4%	-53.9*	nt	-2.0
COC(=O)c1cc(COc2ccc3ccc(=O)oc3c2)c(C)o1	-0.2%	-67.7*	-7.7	-5.4
CC(C)(C)c1ccccc1OCCN1CCCC1	-0.2%	-78.7*	-0.2	-26.5
Cc1nc2ccc(NC(=O)c3ccccc3)cc2s1	-1.6%	-14.3	7.7	-2.3
Cc1cccc(NC(=O)C2CCN(S(=O)(=O)c3ccc4c(c3)OCCCO4)CC2)n1	-0.1%	9.5	-24.5	-12.9
Cc1ccc(Cl)cc1Nc1nc2ccccc2n2c(C)nnc12	nt	nt	nt	-4.7
CCOC(=O)c1cc(-c2csc(-c3ccc(C(F)(F)F)cc3)n2)on1	0.4%	8.8	-11.5	10.7
Cc1ccccc1C(=O)N1CCC(N2CCN(Cc3ccc(F)cc3)C(=O)C2=O)CC1	nt	nt	nt	6.6
COCCNC(=O)C1(C)Cc2c(-c3ccc(NC(C)=O)cc3)ccnc2O1 (centres undefined)	nt	-1.7	nt	-10.5
Cc1nn(-c2ccc(N3CCCCC3)nn2)c(C)c1CCC(=O)NCc1ccc(OC(C)C)cc1	nt	nt	nt	-11.3
Cc1ccc(NC(=O)C(=O)NCC(c2cccnc2)N2CCN(c3ccccc3F)CC2)cc1Cl (centres undefined)	nt	nt	nt	-2.7
COc1ccc(OC)c(NC(=O)c2cc3c(=O)oc4ccccc4c3s2)c1	nt	nt	nt	1.7
Fc1ccccc1N1CCN(Cc2cc(-c3ccccc3)on2)CC1	-0.9%	-87.7*	-13.4	-5.3
CN(C)CCCN(C(=O)c1ccc2c(c1)CCCC2)c1nc2ccc(Cl)cc2s1	-0.2%	-88.1*	0.8	-10.2
COc1cc(/C=C2\CCCc3c2nc2ccccc2c3C(=O)O)cc([N+](=O)[O-])c1O	0.3%	-100.3*	-6.4	-30.2
CCOc1ccccc1-c1nc(CN2CCCN(C(=O)c3ccco3)CC2)c(C)o1	-0.2%	-78.8*	4.1	-39.7
CCc1ccc(S(=O)(=O)/N=C2\C=C(Nc3cccc(C(=O)O)c3)C(=O)c3ccccc32)cc1	-0.3%	-93.3*	nt	-36.7
c1ccc(CN2CCN(Cc3nnc(-c4ccccc4)o3)CC2)cc1	0.4%	2.5	8.8	-1.6
CCN(Cc1ccccc1)C1CCN(Cc2ccccc2)CC1	0.2%	2.1	23.0	-17.7
O=C(O)C1CC(=O)N(Cc2ccc3c(c2)OCO3)C1 (centres undefined)	0.1%	-106.0*	-2.6	-14.2
Cc1ccc(C(=O)O/N=C/c2c(Cl)n(C)c3ccccc23)cc1	0.0%	0.0	18.2	-0.6
CC(C)NS(=O)(=O)c1ccc(NC(=S)NC(=O)c2cccc([N+](=O)[O-])c2)cc1	-0.8%	-94.1*	36.5	-59.3
COc1ccc(OC)c(/C(O)=C/C(=O)C(=O)Nc2cc(C)cc(C)c2)c1	0.2%	-86.3*	-1.7	-0.9
Clc1cccc(-c2nnc(CN3CCN(c4ccccn4)CC3)o2)c1	nt	nt	nt	95.3*
Cc1cc(C)c(S(=O)(=O)N/N=C/c2ccc3c(c2)OCO3)c(C)c1	-0.3%	-71.2*	5.0	6.2
SMILES	B2AR arrestin	DRD3 antagonist	TSHR antag	DRD3 agonist
Cc1ccc(Cl)cc1NC(=O)Cn1c(=O)oc2cc(S(=O)(=O)N3CCCCCC3)ccc21	nt	nt	nt	6.5
CN(C(=O)CSc1nc2ccccc2n1CC(=O)NCc1ccc(F)cc1)c1ccc(F)cc1	nt	nt	nt	-12.4
COc1cc(-c2nc(Cn3nnc(C(=O)Nc4cc(C)cc(C)c4)c3C)c(C)o2)cc(OC)c1OC	nt	nt	nt	1.3
COc1ccccc1CNC(=O)C1(C)CCN1C(=O)C1(c2ccccc2)CC1 (centres undefined)	nt	-57.6*	nt	-2.9
COc1ccccc1NS(=O)(=O)c1cc([N+](=O)[O-])ccc1N/N=C/c1c(C)[nH]c2ccccc12	0.2%	-52.2*	-6.5	-33.1
Cc1cccc(Cc2c(C)nc3c(C(=O)N4CCN(Cc5ccc6c(c5)OCO6)CC4)cnn3c2C)c1	0.0%	?	19.8	-12.7
CCCN1CCC(N(CCc2ccccc2)Cc2ccccc2)CC1	-0.7%	-96.6*	-8.3	-4.8
FCCCOc1ccc(CN2CCN(c3ccccc3F)CC2)cc1	-0.1%	-60.2*	8.1	-3.4
COc1ccc(CNC(=O)CCn2cccn2)cc1	nt	nt	nt	1.7
Cc1cc(-n2c(C)nc3ccccc3c2=O)ccc1NC(=O)c1cccc([N+](=O)[O-])c1	nt	nt	nt	-8.7
O=c1ccn([C@@H]2O[C@H](CNCc3ccc(-c4cc(C(F)(F)F)ccc4Cl)o3)[C@@H](O)[C@H]2O)c(=O)[nH]1	nt	-15.6	nt	-38.5
CC1CN(C(=O)CCC(=O)NCc2cccs2)c2ccccc2O1 (centres undefined)	nt	nt	nt	-5.0
COc1cc(Br)c(CN2CCCN(C)CC2)cc1OC	-0.6%	-11.1	9.8	0.6
O=C(CN1C(=O)CC(c2ccccc2)=Nc2ccccc21)NCc1ccccc1	-0.1%	0.0	-2.9	0.5
Cc1cc2cc(CCNC(=O)c3ccc(S(=O)(=O)N4CCCC4)cc3)c(=O)[nH]c2cc1C	-0.9%	1.9	-76.7*	0.0
Cc1ccc(S(=O)(=O)Nc2ccccc2N(C)S(=O)(=O)c2ccc(C)cc2)cc1	-0.1%	-14.5	-75.0*	0.3
COC(=O)c1c(NC(NC(=O)CC(C)C)C(Cl)(Cl)Cl)sc2c1CCC2 (centres undefined)	-0.4%	-29.0	-47.1	6.3
COc1ccc(CO[C@@H]2O[C@H](CO)[C@@H](O)[C@H](O)[C@H]2NC(C)=O)cc1OC	-0.4%	-51.6*	9.9	-4.1
Cc1ccc(C)c(N2CCN(CCCNC(=O)Cn3c(=O)c4cccn4c4cccnc43)CC2)c1	-1.0%	-98.2*	-5.4	-21.8
O=S1(=O)C=C(Sc2nc3cc(Cl)ccc3o2)c2ccccc21	5.5%	-77.5*	-77.6*	-15.7
COc1ccc(S(=O)(=O)N2CCCCCC2)cc1NC(=O)CN(C)Cc1ccc2c(c1)OCO2	-0.2%	-68.1*	-0.7	-22.0
Cc1ccc(Cc2c(-c3ccco3)nc3c(C)cc(Br)cn23)cc1	nt	?	nt	-7.3
Cn1c(Cl)c(/C=N/OC(=O)c2ccc(Cl)cc2)c2ccccc21	0.0%	-69.4*	9.9	-6.8
O=C(NCCN1CCC(n2c(=O)[nH]c3ccccc32)CC1)c1cccs1	nt	-102.7*	nt	-16.5
Cc1cccc(C)c1C(OCCN(C)C)C1CCCCC1 (centres undefined)	-1.5%	-89.3*	1.7	16.5
SMILES	B2AR arrestin	DRD3 antagonist	TSHR antag	DRD3 agonist
CC[C@H](C)[C@H]1CNC(=S)N1CC1CCN(CCCCc2ccccc2)CC1	nt	-64.6*	nt	-44.5
Cc1ccccc1OCCSc1nc2ccc(NC(=O)c3cccs3)cc2s1	nt	nt	nt	-8.4
CCOc1ccccc1CN1CCN(CCCc2ccccc2)CC1CCO (centres undefined)	0.3%	-73.5*	-9.5	-20.7
CCOC(=O)C1CCN(CCC(=O)Nc2cccc(Cl)c2)CC1	-0.6%	-55.6*	7.2	-4.8
CC[C@@]1(C(=O)OC)N[C@H](CN(C)S(=O)(=O)c2ccc(C(C)(C)C)cc2)[C@@H]2C(=O)N(C)C(=O)[C@@H]21	-1.8%	29.2	-15.5	41.0*
Cc1cccc(N(CC(=O)NC2CCCC2)C(=O)CCC(=O)Nc2cc(C)on2)c1	3.0%	5.7	-10.3	32.1*
CC(=O)C1=C(C)Nc2ncnn2C1c1ccc(F)cc1 (centres undefined)	-0.3%	-18.0	-10.0	2.8
N#CCC1c2ccccc2CCN1C(=O)Nc1cccc(C(F)(F)F)c1 (centres undefined)	-0.1%	-15.1	-14.9	-32.8
